Assay outcomes: PubChem, The Scripps Research Institute Molecular Screening Center
CHO-K1 Ca antag: counter-screen for M1 antagonists: effect in parental CHO-K1 cells; ATP-induced calcium, Fluo-8 fluorescence; inhibition, % at 3 µM; 0.6% of 360,000 active; AID 602250;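 active = inhibition above a per-plate cutoff, the plate's mean sample inhibition plus 3 SD, cut at about 24% in these data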;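 also: 0% = DMSO plus EC80 ATP and 100% = DMSO alone without ATP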
M1 ag parental: counter-screen for M1 agonists: effect in parental CHO-K1 cells. 0.48% of 360,000 active. activation, % at 3 µM. Fluo-8 calcium fluorescence; scaled to maximal ATP response, vehicle zero. AID 602248; in the data active = activation above about 15%;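 also: untransfected CHO-K1 host cells lacking M1 receptor as counterscreen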
M1 PAM parental: counter-screen for M1 PAMs: effect in parental CHO-K1 cells | ATP EC20, Fluo-8 calcium fluorescence; 0% at ATP EC20, 100% at ATP max | activation, % at 3 µM | 0.02% of 360,000 active | AID 602247;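 active = activation above the run cutoff, the mean activation of all test compounds plus 3 SD, cut at about 40% in these data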;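 also: peak over basal fluorescence ratio in a 140 s read after ATP addition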
CHRM1 agonist: human M1 muscarinic receptor agonism. P11229. CHO-K1 hM1, Fluo-8 calcium fluorescence, agonist mode; 0% DMSO, 100% acetylcholine EC100. activation, % at 3 µM. 0.33% of 360,000 active;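 active = activation above the run's mean compound activation plus 3 SD, cut at about 16% in these data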;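 also: peak over basal fluorescence ratio within a 140 s kinetic read after compound addition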
Target sequence (P11229 whole entry, looked up): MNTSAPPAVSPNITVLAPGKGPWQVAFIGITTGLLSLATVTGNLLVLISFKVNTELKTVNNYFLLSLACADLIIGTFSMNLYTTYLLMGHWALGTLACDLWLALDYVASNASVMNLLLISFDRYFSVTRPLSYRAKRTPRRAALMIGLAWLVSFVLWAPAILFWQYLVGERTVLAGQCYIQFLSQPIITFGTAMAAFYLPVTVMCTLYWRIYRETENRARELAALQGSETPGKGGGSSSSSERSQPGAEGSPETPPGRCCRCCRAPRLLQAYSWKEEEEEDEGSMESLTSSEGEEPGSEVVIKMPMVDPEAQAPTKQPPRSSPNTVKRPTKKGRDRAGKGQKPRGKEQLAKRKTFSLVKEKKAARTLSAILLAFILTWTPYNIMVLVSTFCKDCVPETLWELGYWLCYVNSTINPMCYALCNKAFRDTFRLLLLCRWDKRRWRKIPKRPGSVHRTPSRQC
CHRM1 PAM: human CHRM1 positive allosteric modulation. P11229. CHO-K1 hM1, Fluo-8 calcium fluorescence, ACh EC20; 0% = ACh EC20, 100% = maximal ACh. activation, % at 3 µM. 0.088% of 360,000 active. AID 588819; in the data active = activation above about 19%, passing the limit was not always enough
CHRM1 antagonist: human CHRM1 antagonism. AID 588852. CHO-K1 hM1, Fluo-8 calcium fluorescence, ACh EC80 antagonist. 1.3% of 360,000 active. P11229. inhibition, % at 3 µM;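 active = percent inhibition above its own plate's cutoff, namely the mean of that plate's compound wells plus 3 SD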;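 also: peak over basal fluorescence ratio during 140 s after agonist addition; 0% = ACh EC80 plus DMSO and 100% = DMSO alone without agonist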
* hit, by the source's call. A selection: hits, their analogues and other compounds. The true share with any hit is near 2.4%.

For COc1ccccc1CNC(=O)CN1C(=O)c2ccc([N+](=O)[O-])cc2C1=O the results were CHO-K1 Ca antag -8, M1 ag parental 1, M1 PAM parental -18, CHRM1 agonist -2, CHRM1 PAM -1 and CHRM1 antagonist -3.
`CCn1c(-c2csc3c2CCC(C)C3)n[nH]c1=S` (stereo not given) gave CHO-K1 Ca antag -9, M1 ag parental 2, M1 PAM parental 22, CHRM1 agonist -11, CHRM1 PAM -3 and CHRM1 antagonist -3.
`O=C(Nc1ccccc1-c1ccccc1)NC1CC2CCCC(C1)N2Cc1ccc(F)cc1` (stereo not given) gave CHO-K1 Ca antag 0, M1 ag parental -1, M1 PAM parental 6, CHRM1 agonist -14, CHRM1 PAM -35 and CHRM1 antagonist 98*.
C=CCn1c(C(O)c2ccccc2)nc2ccccc21 (stereo not given) was read as CHO-K1 Ca antag -10, M1 ag parental 0, M1 PAM parental 19, CHRM1 agonist -3, CHRM1 PAM 6 and CHRM1 antagonist -14.
For COc1ccc(/C=N/NC(=O)c2nnn(-c3nonc3N)c2-c2cccs2)cc1OC the results were CHO-K1 Ca antag 2, M1 ag parental 6, M1 PAM parental -2, CHRM1 agonist 0, CHRM1 PAM -1 and CHRM1 antagonist 0.
For CC(C)(C)OC(=O)N1CCCC(C(=O)Nc2cccc(C(=O)NCCCCc3ccccc3)c2)C1 (stereo not given) the results were CHO-K1 Ca antag 5, M1 ag parental 10, M1 PAM parental -6, CHRM1 agonist 3, CHRM1 PAM -20 and CHRM1 antagonist 27*.
For CCOC(=O)c1cnc2ccccc2c1NCc1ccco1 the results were CHO-K1 Ca antag -8, M1 ag parental 2, M1 PAM parental 20, CHRM1 agonist -8, CHRM1 PAM -26 and CHRM1 antagonist 92*.
For CCN(CC)S(=O)(=O)c1ccc(N2CCOCC2)c(NC(=O)c2cc([N+](=O)[O-])ccc2Cl)c1 the results were CHO-K1 Ca antag -12, M1 ag parental 0, M1 PAM parental 4, CHRM1 agonist -6, CHRM1 PAM 8 and CHRM1 antagonist -2.
For Cc1cccc(Nc2ncnc3c2cnn3C)c1 the results were CHO-K1 Ca antag 29*, M1 ag parental 0, M1 PAM parental -10, CHRM1 agonist 2, CHRM1 PAM 6 and CHRM1 antagonist 5.
For O=C(O)c1cccc(N2C(=O)c3cccc4c(Cl)ccc(c34)C2=O)c1 the results were CHO-K1 Ca antag 6, M1 ag parental 0, M1 PAM parental -11, CHRM1 agonist -7, CHRM1 PAM 0 and CHRM1 antagonist 0.
C[C@@H]1CN([C@H](C)CO)C(=O)c2cc(C#Cc3ccccc3F)cnc2O[C@@H]1CN(C)S(=O)(=O)c1ccccc1F was read as CHO-K1 Ca antag 25*, M1 ag parental 0, M1 PAM parental -11, CHRM1 agonist -3, CHRM1 PAM -7 and CHRM1 antagonist 9.
For Cc1nc2sc3c(c2c(=N)n1N)CC(C)(C)OC3 the results were CHO-K1 Ca antag -10, M1 ag parental 3, M1 PAM parental 15, CHRM1 agonist -6, CHRM1 PAM -1 and CHRM1 antagonist 9.
COc1cc(CNCCNC(=O)c2nonc2N)ccc1OCc1ccc(Cl)cc1 was read as CHO-K1 Ca antag 1, M1 ag parental 17*, M1 PAM parental 14, CHRM1 agonist 1, CHRM1 PAM 8 and CHRM1 antagonist -2.
Screening Cc1ccccc1Sc1ccc(N)cn1 returned CHO-K1 Ca antag -1, M1 ag parental 4, M1 PAM parental 2, CHRM1 agonist -4, CHRM1 PAM -26 and CHRM1 antagonist 59*.
`CC(=O)Cn1c(N2CCC(Cc3ccccc3)CC2)nc2c1c(=O)[nH]c(=O)n2C` gave CHO-K1 Ca antag -17, M1 ag parental 0, M1 PAM parental 23, CHRM1 agonist -1, CHRM1 PAM 22* and CHRM1 antagonist -48.
`O=C1CC(c2cccs2)CC2=C1C(c1ccccc1)n1ncnc1N2` (stereo not given) gave CHO-K1 Ca antag 4, M1 ag parental 0, M1 PAM parental 10, CHRM1 agonist -8, CHRM1 PAM 0 and CHRM1 antagonist -25.
Screening Cc1ccc(S(=O)(=O)CCC(=O)NCCN2C(=O)S/C(=C/c3ccc(F)cc3)C2=O)cc1 returned CHO-K1 Ca antag 26*, M1 ag parental 6, M1 PAM parental -12, CHRM1 agonist -3, CHRM1 PAM -4 and CHRM1 antagonist 3.
`CCCCC(=O)NNC(=S)NC(=O)c1ccc(C)cc1` gave CHO-K1 Ca antag -1, M1 ag parental 14, M1 PAM parental 6, CHRM1 agonist 39*, CHRM1 PAM -2 and CHRM1 antagonist 0.
c1ccc(Cc2noc(CN3CCCN(C4Cc5ccccc5C4)CC3)n2)cc1 was read as CHO-K1 Ca antag -4, M1 ag parental 4, M1 PAM parental 9, CHRM1 agonist -6, CHRM1 PAM -24 and CHRM1 antagonist 100*.
Screening CC1=C(C(=O)OC(C)C)C(c2ccccc2)NC(=S)N1C (stereo not given) returned CHO-K1 Ca antag 11, M1 ag parental 7, M1 PAM parental -3, CHRM1 agonist -9, CHRM1 PAM 4 and CHRM1 antagonist -1.
Screening CCCOc1ccc(-c2c(C(=O)N/N=C/C3CCCCC3)nnn2-c2nonc2N)cc1 returned CHO-K1 Ca antag -15, M1 ag parental 2, M1 PAM parental 9, CHRM1 agonist -4, CHRM1 PAM 9 and CHRM1 antagonist -20.
N#CCSc1nnc(-c2sc3ccccc3c2Cl)o1 was read as CHO-K1 Ca antag -9, M1 ag parental 2, M1 PAM parental 25, CHRM1 agonist -6, CHRM1 PAM 5 and CHRM1 antagonist -10.
Screening O=C(NCc1ccco1)c1ccc(COc2cc(Cl)ccc2Cl)cc1 returned CHO-K1 Ca antag 6, M1 ag parental 1, M1 PAM parental 16, CHRM1 agonist -7, CHRM1 PAM 0 and CHRM1 antagonist 0.
For CCCCn1c(-c2csc3c2CCC(C)C3)n[nH]c1=S (stereo not given) the results were CHO-K1 Ca antag -16, M1 ag parental 1, M1 PAM parental 22, CHRM1 agonist -8, CHRM1 PAM -21 and CHRM1 antagonist 47*.
`Cc1cccc(CS(=O)(=O)Cc2ccc(C(=O)NCc3cccs3)o2)c1` gave CHO-K1 Ca antag 2, M1 ag parental 27*, M1 PAM parental 5, CHRM1 agonist 6, CHRM1 PAM 7 and CHRM1 antagonist -11.
`O=C(Nc1ccccc1-c1ccccc1)NC1CCN(CC(=O)N2CCOCC2)CC1` gave CHO-K1 Ca antag -14, M1 ag parental 0, M1 PAM parental 15, CHRM1 agonist -6, CHRM1 PAM -17 and CHRM1 antagonist 35*.
